PubChem BioAssay (NCI)
This is part of a sample that, as a whole, favours compounds with a hit. Of some 83,000 tested, about 20% had one in any assay.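 Cell lines were cultured in 96-well plates, exposed to a single compound concentration, and assessed for percent growth 48 hours later.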 Activity calls are given as the source filed them. The calls were made as follows: active = growth percent below 10; inactive = the rest.

How the values were obtained:
Assay in all cases: NCI-60 one-dose screen, 48 h (100 = growth as untreated, 0 = no growth, -100 = all killed)
NCI-H23 lung = details: 10 µM unless noted
NCI-H226 lung = details: 10 µM unless noted
NCI-H322M lung = details: 10 µM unless noted
HOP-62 NSCLC = details: 10 µM unless noted
NCI-H460 lung = details: 10 µM unless noted
HOP-92 NSCLC = details: 10 µM
A549/ATCC NSCLC = details: 10 µM unless noted
786-0 renal = details: 10 µM unless noted
COLO 205 colon = details: 10 µM unless noted
DU-145 prostate = details: 10 µM unless noted
K-562 leukemia = details: 10 µM unless noted
MALME-3M melanoma = details: 10 µM unless noted
MDA-MB-231 breast = details: 10 µM unless noted
RXF 393 renal = details: 10 µM unless noted
SF-268 CNS = details: 10 µM unless noted
SF-295 CNS = details: 10 µM unless noted
SF-539 CNS = details: 10 µM unless noted
UACC-257 melanoma = details: 10 µM unless noted
M14 melanoma = details: 10 µM unless noted
NCI-H522 lung = details: 10 µM unless noted

Measured: growth

CC1(C)[C@@H](O)CC[C@]2(C)[C@H]3CC[C@@H]4[C@H]5[C@H](C(=O)/C=C\c6ccccn6)CC[C@]5(O)CC[C@@]4(C)[C@]3(C)CC[C@@H]12
active: K-562 leukemia 7.45% | RXF 393 renal -16.2%
inactive: NCI-H23 lung 31.7% | NCI-H226 lung 16.3% | NCI-H322M lung 84.3% | HOP-62 NSCLC 73.6% | NCI-H460 lung 15.6% | HOP-92 NSCLC 60.9% | A549/ATCC NSCLC 49.7% | 786-0 renal 32.7% | COLO 205 colon 67.7% | DU-145 prostate 33.4% | MALME-3M melanoma 56.4% | MDA-MB-231 breast 33.5% | SF-268 CNS 56.5% | SF-295 CNS 73.6% | SF-539 CNS 25.7% | UACC-257 melanoma 61.9% | M14 melanoma 52.9%

NC(N)=Nc1ccc(Oc2ccc(Nc3ccc(Cl)c(C(F)(F)F)c3)cc2)cc1
active: NCI-H460 lung -0.702% | K-562 leukemia 7.03%
inactive: NCI-H23 lung 11.8% | NCI-H226 lung 48.9% | NCI-H322M lung 68.5% | HOP-62 NSCLC 76.4% | HOP-92 NSCLC 34.1% | NCI-H522 lung 18.2% | A549/ATCC NSCLC 31.1% | 786-0 renal 34.6% | DU-145 prostate 39% | MALME-3M melanoma 61.7% | MDA-MB-231 breast 28.4% | SF-268 CNS 39% | SF-295 CNS 22.3% | SF-539 CNS 25.5% | UACC-257 melanoma 68.3%

NC(N)=Nc1ccc(Oc2cccc(NC(N)=Nc3ccc(Br)cc3)c2)cn1
inactive: NCI-H23 lung 61.1% | NCI-H226 lung 81.3% | NCI-H322M lung 65.1% | HOP-62 NSCLC 65.6% | NCI-H460 lung 46.7% | HOP-92 NSCLC 29% | NCI-H522 lung 46.9% | A549/ATCC NSCLC 53.5% | 786-0 renal 68.7% | DU-145 prostate 80.4% | K-562 leukemia 52.4% | MALME-3M melanoma 69.8% | MDA-MB-231 breast 76.8% | SF-268 CNS 28.2% | SF-295 CNS 44.4% | SF-539 CNS 48.7% | UACC-257 melanoma 77.9%

C/C(=N\O)[C@H]1C[C@]23CC[C@]4(C)[C@H](CC[C@@H]5[C@@]6(C)CC/C(=N/O)C(C)(C)[C@@H]6CC[C@]54C)[C@H]2[C@H](C)C1(C)OC3
inactive: NCI-H23 lung 96.5% | NCI-H226 lung 91.9% | NCI-H322M lung 114% | HOP-62 NSCLC 88.5% | NCI-H460 lung 106% | HOP-92 NSCLC 106% | A549/ATCC NSCLC 94.7% | 786-0 renal 92.1% | COLO 205 colon 116% | DU-145 prostate 94.4% | K-562 leukemia 101% | MALME-3M melanoma 106% | MDA-MB-231 breast 99% | RXF 393 renal 58.1% | SF-268 CNS 89.4% | SF-295 CNS 101% | SF-539 CNS 103% | UACC-257 melanoma 110% | M14 melanoma 105%

CCN(CC)c1ccc2c(c1)Oc1nc(N)c(C#N)c(N)c1C2Sc1ccc(F)cc1 (stereo not drawn)
active: NCI-H23 lung -82.3% | NCI-H226 lung -84.8% | NCI-H322M lung -84.8% | HOP-62 NSCLC -15% | NCI-H460 lung -69.8% | HOP-92 NSCLC -36.7% | NCI-H522 lung -48.7% | A549/ATCC NSCLC -39.6% | 786-0 renal -83.8% | DU-145 prostate -94.2% | K-562 leukemia 2.27% | MALME-3M melanoma -45.6% | MDA-MB-231 breast -86% | SF-268 CNS -44.7% | SF-295 CNS -91.4% | SF-539 CNS -96.1% | UACC-257 melanoma -16.9%

C=CC(=O)N1CC=C(c2cc3c(N[C@H](C)c4ccccc4)ncnc3[nH]2)CC1
inactive: NCI-H23 lung 78.4% | NCI-H226 lung 58.7% | NCI-H322M lung 27.2% | HOP-62 NSCLC 58.1% | NCI-H460 lung 101% | HOP-92 NSCLC 39% | A549/ATCC NSCLC 60.4% | 786-0 renal 49.9% | COLO 205 colon 92.1% | DU-145 prostate 40.3% | K-562 leukemia 84.2% | MALME-3M melanoma 104% | MDA-MB-231 breast 47.8% | SF-268 CNS 63.4% | SF-295 CNS 79% | SF-539 CNS 60.1% | UACC-257 melanoma 102% | M14 melanoma 100%
active: RXF 393 renal -27.6%

COc1ccccc1C(=O)Nc1cccc2c1C(=O)C(=O)C=C2
inactive: NCI-H23 lung 85.5% | NCI-H226 lung 99.9% | NCI-H322M lung 112% | HOP-62 NSCLC 94.8% | NCI-H460 lung 103% | HOP-92 NSCLC 113% | A549/ATCC NSCLC 88.7% | 786-0 renal 92.2% | COLO 205 colon 71.5% | DU-145 prostate 93.6% | K-562 leukemia 63.2% | MALME-3M melanoma 95.4% | MDA-MB-231 breast 80.7% | RXF 393 renal 62.4% | SF-268 CNS 87% | SF-295 CNS 98.8% | SF-539 CNS 103% | UACC-257 melanoma 106% | M14 melanoma 119%

CCCn1cnc2c(c1=N)C(c1ccc(F)cc1)c1sc3c(CC)cccc3c1O2 (stereo not drawn)
inactive: NCI-H23 lung 12.4% | NCI-H322M lung 52% | HOP-62 NSCLC 28.2% | HOP-92 NSCLC 34.2% | A549/ATCC NSCLC 17% | MALME-3M melanoma 54.6% | SF-268 CNS 18.8% | UACC-257 melanoma 65.5% | M14 melanoma 13.3%
active: NCI-H226 lung -2.38% | NCI-H460 lung 2.7% | 786-0 renal 5.1% | COLO 205 colon -51.5% | DU-145 prostate 4.9% | K-562 leukemia 6.04% | MDA-MB-231 breast -19.8% | RXF 393 renal -17.3% | SF-295 CNS 7.42% | SF-539 CNS -25.6%

COc1ccc(NC(=O)CSc2nnc(-c3ccc4nc(-c5ccc(OC)c(OC)c5)[nH]c4c3)o2)cc1OC
inactive: NCI-H23 lung 80.6% | NCI-H226 lung 93.1% | NCI-H322M lung 89.4% | HOP-62 NSCLC 98.8% | NCI-H460 lung 102% | HOP-92 NSCLC 85.6% | NCI-H522 lung 95.1% | A549/ATCC NSCLC 101% | 786-0 renal 105% | DU-145 prostate 91.3% | K-562 leukemia 108% | MALME-3M melanoma 83.3% | MDA-MB-231 breast 93.5% | SF-268 CNS 93.3% | SF-295 CNS 107% | SF-539 CNS 93.3% | UACC-257 melanoma 106%

O=C(O)c1ccc(-n2cc(CNc3cc(F)c(F)c(F)c3)c(-c3ccc(F)cc3)n2)cc1
inactive: NCI-H23 lung 90% | NCI-H226 lung 101% | NCI-H322M lung 98% | HOP-62 NSCLC 113% | NCI-H460 lung 97.1% | HOP-92 NSCLC 108% | NCI-H522 lung 90.1% | A549/ATCC NSCLC 77.8% | 786-0 renal 109% | DU-145 prostate 98.3% | K-562 leukemia 71.1% | MALME-3M melanoma 76.5% | MDA-MB-231 breast 95.4% | SF-268 CNS 105% | SF-295 CNS 72.3% | SF-539 CNS 93.5% | UACC-257 melanoma 105%

COc1ccc(N2C(=O)c3cc(Cl)ccc3NC2SCc2ccccc2)cc1 (stereo not drawn)
inactive: NCI-H23 lung 97% | NCI-H226 lung 96.2% | NCI-H322M lung 97.1% | HOP-62 NSCLC 102% | NCI-H460 lung 109% | HOP-92 NSCLC 92.1% | NCI-H522 lung 87.4% | A549/ATCC NSCLC 91.5% | 786-0 renal 92% | DU-145 prostate 106% | K-562 leukemia 88.9% | MALME-3M melanoma 99.2% | MDA-MB-231 breast 85.1% | RXF 393 renal 101% | SF-268 CNS 98.3% | SF-295 CNS 102% | SF-539 CNS 98.7% | UACC-257 melanoma 97.7%

CCc1cccc(NC(=O)CNc2cc(S(=O)(=O)N(C)C)cc(C)c2C)c1
inactive: NCI-H23 lung 81.4% | NCI-H226 lung 77% | NCI-H322M lung 105% | HOP-62 NSCLC 73.8% | NCI-H460 lung 102% | HOP-92 NSCLC 72% | A549/ATCC NSCLC 85.2% | 786-0 renal 85.2% | COLO 205 colon 111% | DU-145 prostate 80.3% | K-562 leukemia 85% | MALME-3M melanoma 106% | MDA-MB-231 breast 78% | RXF 393 renal 37.7% | SF-268 CNS 75% | SF-295 CNS 91.6% | SF-539 CNS 90.7% | UACC-257 melanoma 101% | M14 melanoma 100%

CS(=O)(=O)c1ncc(-c2ccccc2)cn1
inactive: NCI-H23 lung 96% | NCI-H226 lung 101% | NCI-H322M lung 91.2% | HOP-62 NSCLC 100% | NCI-H460 lung 108% | HOP-92 NSCLC 104% | NCI-H522 lung 86.4% | A549/ATCC NSCLC 94.2% | 786-0 renal 109% | DU-145 prostate 104% | K-562 leukemia 93.3% | MALME-3M melanoma 104% | MDA-MB-231 breast 99.8% | RXF 393 renal 106% | SF-268 CNS 101% | SF-295 CNS 107% | SF-539 CNS 94.4% | UACC-257 melanoma 89.7%

O=C(NNc1nc2cc(F)ccc2n2c(CN3CCC(O)C3)ccc12)c1cnccn1 (stereo not drawn)
active: NCI-H460 lung 5.14% | NCI-H522 lung -0.38% | SF-295 CNS 4.11% | UACC-257 melanoma 7.04%
inactive: NCI-H23 lung 20.2% | NCI-H226 lung 18.8% | NCI-H322M lung 24.8% | HOP-62 NSCLC 14.6% | HOP-92 NSCLC 23.2% | A549/ATCC NSCLC 15.2% | 786-0 renal 16.2% | DU-145 prostate 24% | K-562 leukemia 11.8% | MALME-3M melanoma 12.1% | MDA-MB-231 breast 34.2% | SF-268 CNS 22.6% | SF-539 CNS 10.1%

C=C(C)[C@@H]1CC[C@]2(C(=O)NCCCCCN(CCC#N)CCC#N)CC[C@]3(C)[C@H](CC[C@@H]4[C@@]5(C)CCC(=O)C(C)(C)[C@@H]5CC[C@]43C)[C@@H]12
inactive: NCI-H23 lung 95.3% | NCI-H226 lung 92.8% | NCI-H322M lung 116% | HOP-62 NSCLC 82.6% | NCI-H460 lung 87.5% | HOP-92 NSCLC 97% | A549/ATCC NSCLC 90.9% | 786-0 renal 92% | COLO 205 colon 111% | DU-145 prostate 96.2% | K-562 leukemia 96.9% | MALME-3M melanoma 119% | MDA-MB-231 breast 107% | RXF 393 renal 58.2% | SF-268 CNS 81.5% | SF-295 CNS 99.6% | SF-539 CNS 101% | UACC-257 melanoma 103% | M14 melanoma 97.6%

Oc1cccc2ccc(-c3nnc(SCc4ccc(O)c5ncccc45)o3)nc12
inactive: NCI-H226 lung 35.2% | NCI-H322M lung 39.9% | HOP-62 NSCLC 25.8% | NCI-H522 lung 11.2% | A549/ATCC NSCLC 15.9% | 786-0 renal 21.1% | DU-145 prostate 22.1% | K-562 leukemia 14.6% | MDA-MB-231 breast 26.6% | SF-268 CNS 23.4% | SF-539 CNS 14.5%
active: NCI-H23 lung 3.67% | NCI-H460 lung 1.33% | HOP-92 NSCLC -16% | MALME-3M melanoma -3.31% | SF-295 CNS 3.94% | UACC-257 melanoma 0.0475%
